Source: PubChem BioAssay (NCATS)
“And” between values parts separate entries of the source, which are not always exact repeats. Equal values may be shown once. Inconclusive results are not listed. Some structures have more than one record in an assay (separate samples or runs), and their calls can disagree. The source made the active and inactive calls. Unless noted, calls follow the shape of the dose curve; as a rule, active = well fitted inhibition curve with a large enough effect; inconclusive = small, poorly fitted or top-dose-only effect; inactive = no such curve, though single readings can be large or run the other way.

Target: Atrial natriuretic peptide receptor 1 (Homo sapiens) (UniProt P16066)
Sequence (P16066 whole entry, looked up): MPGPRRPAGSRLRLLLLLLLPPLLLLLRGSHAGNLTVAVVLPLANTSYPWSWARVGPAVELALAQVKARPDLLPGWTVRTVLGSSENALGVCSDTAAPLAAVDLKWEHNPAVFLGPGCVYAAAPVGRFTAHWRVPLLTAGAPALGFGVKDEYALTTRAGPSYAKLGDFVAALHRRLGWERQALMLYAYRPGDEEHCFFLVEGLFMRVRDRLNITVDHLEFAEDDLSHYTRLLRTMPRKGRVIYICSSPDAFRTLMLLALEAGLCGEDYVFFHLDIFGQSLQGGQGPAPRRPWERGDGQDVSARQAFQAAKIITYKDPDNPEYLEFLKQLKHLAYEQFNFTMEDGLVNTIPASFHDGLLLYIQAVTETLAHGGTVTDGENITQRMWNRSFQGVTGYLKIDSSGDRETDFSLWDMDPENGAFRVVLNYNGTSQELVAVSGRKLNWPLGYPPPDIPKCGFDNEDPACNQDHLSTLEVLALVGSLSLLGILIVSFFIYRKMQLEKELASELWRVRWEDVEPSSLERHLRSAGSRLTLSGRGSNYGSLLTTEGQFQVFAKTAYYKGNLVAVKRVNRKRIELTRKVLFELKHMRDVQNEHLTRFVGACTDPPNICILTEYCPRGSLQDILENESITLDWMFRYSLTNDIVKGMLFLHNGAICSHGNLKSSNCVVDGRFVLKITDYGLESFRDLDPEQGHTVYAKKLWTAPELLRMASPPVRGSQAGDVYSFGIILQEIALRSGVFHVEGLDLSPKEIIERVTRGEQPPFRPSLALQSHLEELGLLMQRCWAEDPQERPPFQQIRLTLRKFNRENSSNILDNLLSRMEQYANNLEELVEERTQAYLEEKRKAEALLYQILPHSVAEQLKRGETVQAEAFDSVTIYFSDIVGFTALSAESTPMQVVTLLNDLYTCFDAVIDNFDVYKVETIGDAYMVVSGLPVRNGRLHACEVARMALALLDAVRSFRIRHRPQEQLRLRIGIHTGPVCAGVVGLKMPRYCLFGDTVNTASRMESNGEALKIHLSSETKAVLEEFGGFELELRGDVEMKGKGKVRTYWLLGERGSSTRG
Experiment: Natriuretic polypeptide receptor (hNpr1) antagonism - Pilot screen (AID 1347049; calls by dose curve;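 also: HEK293 cells with hNpr1 and GloSensor cGMP luciferase stimulated by 0.1 nM hNppA; agonist-evoked cGMP luminescence read 20 min after hNppA addition; % is scaled to controls: 0 for no effect and ±100 for the full control effect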)
Conditions: hNpr1 cells, antagonist mode cGMP read-out; series mostly up to 57.5 µM; activity change, negative = inhibition: at the top concentration
Method in brief: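 Receptor antagonism read as cGMP-dependent luminescence in hNpr1/pGS-40F HEK293 cells: pre-read after 30 min compound exposure, post-read 20 min after hNppA agonist at 0.1 nM final, all at room temperature, protected from light; A-71915 titration as control.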

Structure (SMILES)	activity change, negative = inhibition
CS(=O)(=O)Nc1ccc([N+](=O)[O-])cc1Oc1ccccc1	-4.51% (inactive)
CC(C(=O)O)c1cccc(C(=O)c2ccccc2)c1 (centres undefined)	9.89% (inactive)
CC(C)NCC(O)c1ccc(O)c(O)c1 (centres undefined)	5.17% (inactive)
Clc1ccccc1C(c1ccccc1)(c1ccccc1)n1ccnc1	9.72% (inactive)
CC(C)C(=O)Nc1ccc([N+](=O)[O-])c(C(F)(F)F)c1	-15.8% (inactive)
Cc1cnc(C(=O)NCCc2ccc(S(=O)(=O)NC(=O)NC3CCCCC3)cc2)cn1	-19.4% (inactive)
CC1COc2c(N3CCN(C)CC3)c(F)cc3c(=O)c(C(=O)O)cn1c23 (centres undefined)	2.88% (inactive)
COc1cc2nc(N3CCN(C(=O)C4COc5ccccc5O4)CC3)nc(N)c2cc1OC (centres undefined)	7.25% (inactive)
O=C1Cc2cc(CCN3CCN(c4nsc5ccccc45)CC3)c(Cl)cc2N1	-25.5% (inactive)
CN1CCC(=C2c3ccccc3CC(=O)c3sccc32)CC1	-2.5% (inactive)
Clc1ccc(C(c2ccccc2Cl)C(Cl)Cl)cc1 (centres undefined)	-26.8% (inactive)
CC[N+](CC)(CC)CCOc1cccc(OCC[N+](CC)(CC)CC)c1OCC[N+](CC)(CC)CC	12.2% (inactive)
Clc1ccc2nsnc2c1NC1=NCCN1	7.57% (inactive)

Target: Atrial natriuretic peptide receptor 2 (Homo sapiens) (UniProt P20594)
Sequence (P20594 whole entry, looked up): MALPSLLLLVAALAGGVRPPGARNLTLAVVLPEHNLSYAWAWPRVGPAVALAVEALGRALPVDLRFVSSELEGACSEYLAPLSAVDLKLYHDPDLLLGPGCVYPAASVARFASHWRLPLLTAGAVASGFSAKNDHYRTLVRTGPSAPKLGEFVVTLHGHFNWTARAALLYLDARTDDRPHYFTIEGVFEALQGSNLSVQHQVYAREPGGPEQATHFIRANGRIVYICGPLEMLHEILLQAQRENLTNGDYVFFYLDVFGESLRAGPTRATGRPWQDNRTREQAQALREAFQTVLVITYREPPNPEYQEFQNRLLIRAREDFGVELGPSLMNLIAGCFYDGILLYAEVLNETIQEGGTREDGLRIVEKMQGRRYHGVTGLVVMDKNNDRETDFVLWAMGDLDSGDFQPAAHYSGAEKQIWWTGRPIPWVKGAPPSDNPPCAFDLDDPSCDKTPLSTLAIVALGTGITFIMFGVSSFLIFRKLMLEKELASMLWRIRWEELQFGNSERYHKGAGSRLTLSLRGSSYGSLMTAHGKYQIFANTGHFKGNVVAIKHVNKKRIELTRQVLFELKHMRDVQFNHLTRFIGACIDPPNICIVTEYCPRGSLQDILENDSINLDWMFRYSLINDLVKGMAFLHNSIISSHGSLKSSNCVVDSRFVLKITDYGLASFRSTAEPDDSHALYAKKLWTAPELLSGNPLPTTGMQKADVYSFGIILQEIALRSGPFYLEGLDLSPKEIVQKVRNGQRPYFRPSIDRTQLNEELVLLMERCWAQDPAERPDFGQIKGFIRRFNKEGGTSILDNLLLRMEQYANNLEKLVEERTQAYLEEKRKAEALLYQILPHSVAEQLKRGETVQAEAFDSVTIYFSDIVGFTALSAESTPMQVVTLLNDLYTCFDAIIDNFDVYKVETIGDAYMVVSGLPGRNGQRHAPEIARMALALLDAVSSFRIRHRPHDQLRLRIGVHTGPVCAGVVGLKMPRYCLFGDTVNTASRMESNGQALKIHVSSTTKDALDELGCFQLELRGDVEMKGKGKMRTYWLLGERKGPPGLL
Experiment: Natriuretic polypeptide receptor (hNpr2) antagonism - Pilot subtype selectivity assay (AID 1347050; calls by dose curve; also: potency is read from the fitted curve at half-maximal effect; as to activity change, negative = inhibition: % is scaled to controls: 0 for no effect and ±100 for the full control effect)
Conditions: NPR2-expressing cells, cGMP antagonist-mode read-out; series mostly up to 38.3 µM; activity change, negative = inhibition: at the top concentration
Method in brief: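 Antagonist mode: compounds (LOPAC1280, seven 1:5 dilutions) added 30 min before 1 nM hNppC stimulation of hNpr2-HEK293 cGMP-sensor cells; luminescence read before and 20 min after agonist at ambient temperature.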

Structure (SMILES)	activity change, negative = inhibition	Potency
CS(=O)(=O)Nc1ccc([N+](=O)[O-])cc1Oc1ccccc1	3.95% (inactive)	–
CC(C(=O)O)c1cccc(C(=O)c2ccccc2)c1 (centres undefined)	-11.3% (inactive)	–
Cn1c(=O)c2c(ncn2C)n(C)c1=O	2.53% (inactive)	–
CC(C)NCC(O)c1ccc(O)c(O)c1 (centres undefined)	0.131% (inactive)	–
Clc1ccccc1C(c1ccccc1)(c1ccccc1)n1ccnc1	4.31% (inactive)	–
CN(Cc1cnc2nc(N)nc(N)c2n1)c1ccc(C(=O)N[C@@H](CCC(=O)O)C(=O)O)cc1	1.93% (inactive)	–
CC(C)C(=O)Nc1ccc([N+](=O)[O-])c(C(F)(F)F)c1	-0.395% (inactive)	–
CN1CCN(CCCN2c3ccccc3Sc3ccc(Cl)cc32)CC1	–	18.5 µM (active)
Cc1cnc(C(=O)NCCc2ccc(S(=O)(=O)NC(=O)NC3CCCCC3)cc2)cn1	-12.6% (inactive)	–
Cc1cn([C@H]2C[C@H](N=[N+]=[N-])[C@@H](CO)O2)c(=O)[nH]c1=O	-0.946% (inactive)	–
CC1COc2c(N3CCN(C)CC3)c(F)cc3c(=O)c(C(=O)O)cn1c23 (centres undefined)	0.571% (inactive)	–
CCOC(=O)Nc1ccc(NCc2ccc(F)cc2)nc1N	-1.98% (inactive)	–
COc1cc2nc(N3CCN(C(=O)C4COc5ccccc5O4)CC3)nc(N)c2cc1OC (centres undefined)	3.44% (inactive)	–
OCCN1CCN(CCCN2c3ccccc3Sc3ccc(C(F)(F)F)cc32)CC1	-16.3% (inactive)	–
Clc1ccc2c(c1)C(N1CCNCC1)=Nc1ccccc1O2	–	8.26 µM (active)
Clc1ccc(C(c2ccccc2Cl)C(Cl)Cl)cc1 (centres undefined)	-1.24% (inactive)	–
CC[N+](CC)(CC)CCOc1cccc(OCC[N+](CC)(CC)CC)c1OCC[N+](CC)(CC)CC	-17.8% (inactive)	–
Clc1ccc2nsnc2c1NC1=NCCN1	-0.489% (inactive)	–
CN(C)CCCN1c2ccccc2CCc2ccc(Cl)cc21	–	7.36 µM (active)

System: not listed separately
Experiment: NS1 protein of Zika virus - qHTS assay to identify small molecule inhibitors in human HEK 293 cells (AID 1347053); also: nearly all actives have a fitted effect of over 55% in size; also: potency is read from the fitted curve at half-maximal effect;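 as to activity change, negative = inhibition: plate controls were infected untreated cells for no effect and uninfected cells for full effect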
Conditions: HEK293 ZIKV MR766 infection, NS1 TR-FRET, 24 h; series mostly up to 46.1 µM; activity change, negative = inhibition: at the top concentration
Method in brief: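 In this cell-based screen, HEK 293 cultures received compound for one hour before Zika MR766 at MOI = 0.5. NS1 was quantified 24 hours later by TR-FRET, normalized to virus-free wells and infected wells.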

Structure (SMILES)	Potency
CS(=O)(=O)Nc1ccc([N+](=O)[O-])cc1Oc1ccccc1	inactive
CS(=O)(=O)CCNCc1ccc(-c2ccc3ncnc(Nc4ccc(OCc5cccc(F)c5)c(Cl)c4)c3c2)o1	inactive
CC(C)NCC(O)c1ccc(O)c(O)c1 (centres undefined)	inactive
Nc1nnc(-c2cccc(Cl)c2Cl)c(N)n1	inactive
CC(=O)OCC(CCn1cnc2cnc(N)nc21)COC(C)=O	inactive
CN(Cc1cnc2nc(N)nc(N)c2n1)c1ccc(C(=O)N[C@@H](CCC(=O)O)C(=O)O)cc1	inactive
CC[C@@]1(O)C(=O)OCc2c1cc1n(c2=O)Cc2cc3c(CN(C)C)c(O)ccc3nc2-1	inactive and 41.8 nM (active)
COc1ccc(CCN(C)CCCC(C#N)(c2ccc(OC)c(OC)c2)C(C)C)cc1OC (centres undefined)	inactive
CC1(CN2CCC(n3c(=O)[nH]c4ccccc43)CC2)OCc2ccccc2-n2cccc21 (centres undefined)	inactive
Cc1cnc(C(=O)NCCc2ccc(S(=O)(=O)NC(=O)NC3CCCCC3)cc2)cn1	inactive
CC1COc2c(N3CCN(C)CC3)c(F)cc3c(=O)c(C(=O)O)cn1c23 (centres undefined)	inactive
CCOC(=O)Nc1ccc(NCc2ccc(F)cc2)nc1N	inactive
CN1CCC(=C2c3ccccc3CC(=O)c3sccc32)CC1	inactive
CC(C)(C)C(=O)Oc1ccc(S(=O)(=O)Nc2ccccc2C(=O)NCC(=O)O)cc1	inactive
CC#C[C@]1(O)CC[C@H]2[C@@H]3CCC4=CC(=O)CCC4=C3[C@@H](c3ccc(N(C)C)cc3)C[C@@]21C	inactive
CC1(C)O[C@H]2CC(=O)OC[C@]23[C@H]2CC[C@@]4(C)[C@H](c5ccoc5)OC(=O)[C@H]5O[C@]54[C@]2(C)C(=O)C[C@@H]13	inactive
CN(C)C(=N)N=C(N)N	inactive
Clc1ccc(C(c2ccccc2Cl)C(Cl)Cl)cc1 (centres undefined)	inactive and 18.7 µM (active)
Cn1ccc2cc3c(cc21)CCN3C(=O)Nc1cccnc1	inactive
CC[N+](CC)(CC)CCOc1cccc(OCC[N+](CC)(CC)CC)c1OCC[N+](CC)(CC)CC	inactive
Clc1ccc2nsnc2c1NC1=NCCN1	inactive
CN(C)CCCN1c2ccccc2CCc2ccc(Cl)cc21	inactive
